Compound activity (PubChem)
Most compounds without a hit are left out; they make up all but 10% or so of the library.
PNC inhibitor – blocks assembly of the perinucleolar compartment. PC3M PTB-GFP, PNC prevalence imaging, 16 h; active compounds read low. activity change (PNC), negative = inhibition, % at 10 µM. 140,000 tested, 3.1% active. AID 2417;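 active = readout at or below -70, meaning at least 70% loss of cells showing the perinucleolar compartment, a nuclear body marking cancer cells; inconclusive = readout between -30 and a set limit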;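 also: plate controls were DMSO wells for no effect and camptothecin positive control wells for full effect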
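PC3M cells stably expressing PTB-GFP, 750–1000 cells/well, treated 16 h at 37 °C with compound (23 nl of library stock), in duplicate. After paraformaldehyde fixation and Hoechst stain, imaged at 20x; PNC prevalence scored by image analysis.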
LMNA splice mod – LMNA splicing modulation. Potency, µM (doses to about 46.1 µM), for inactives: at the highest dose ratio change, negative = inhibition, actives largely listed as inhibitors. 200,000 tested, 0.01% active. HeLa LMNA splicing GFP/RFP minigene ratio, 48 h; active = well fitted inhibition curve with a large enough effect in the signal ratio, with a control signal flat, not every such curve was filed as active; inconclusive = small, poorly fitted or top-dose-only effect, or effect the other way, or a change in a side signal; the % refers to the signal ratio; also: potency is read from the fitted curve at half-maximal effect
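S3 HeLa cells stably expressing lamin A-EGFP splicing minigene plus DsRed2, 600 cells/well, 48 h compound exposure at 37C. Laser-scanning cytometry; analysed as GFP (500-530 nm)/RFP (575-640 nm) total intensity ratio; 0.5% DMSO vehicle.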
ALDH1A1 inh – ALDH1A1 (human) enzyme inhibition. 220,000 tested, 7.3% active. AID 1030. Purified ALDH1A1, NADH fluorescence, propionaldehyde substrate. P00352. Potency, µM (titrated, usually from 75.3 µM), for the others: at the highest dose activity, negative = inhibition, most hits filed as inhibitors;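 also: potency is read from the fitted curve at half-maximal effect; plate controls were no enzyme wells and a reference inhibitor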
Target sequence (P00352 whole entry, looked up): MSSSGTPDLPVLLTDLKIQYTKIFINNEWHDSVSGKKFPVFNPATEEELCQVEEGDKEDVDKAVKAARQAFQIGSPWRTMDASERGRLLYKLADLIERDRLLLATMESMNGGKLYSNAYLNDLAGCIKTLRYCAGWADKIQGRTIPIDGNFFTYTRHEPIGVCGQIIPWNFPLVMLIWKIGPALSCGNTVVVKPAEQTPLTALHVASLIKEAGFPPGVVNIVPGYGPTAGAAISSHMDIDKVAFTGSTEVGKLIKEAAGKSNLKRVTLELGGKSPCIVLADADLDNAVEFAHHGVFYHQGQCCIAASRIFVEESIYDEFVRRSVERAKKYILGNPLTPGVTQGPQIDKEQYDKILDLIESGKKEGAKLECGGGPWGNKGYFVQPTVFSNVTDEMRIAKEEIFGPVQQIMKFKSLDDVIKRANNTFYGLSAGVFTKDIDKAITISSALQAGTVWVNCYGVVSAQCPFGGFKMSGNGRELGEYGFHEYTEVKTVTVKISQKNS
HPGD block – blocks human HPGD enzyme activity | purified HPGD, NADH fluorescence kinetic, PGE2 substrate | Potency, µM, for the others: at the top dose activity change, negative = inhibition, usual class: inhibitors | P15428 | 150,000 tested, 4.3% active; also: potency is read from the fitted curve at half-maximal effect
Target sequence (P15428 whole entry, looked up): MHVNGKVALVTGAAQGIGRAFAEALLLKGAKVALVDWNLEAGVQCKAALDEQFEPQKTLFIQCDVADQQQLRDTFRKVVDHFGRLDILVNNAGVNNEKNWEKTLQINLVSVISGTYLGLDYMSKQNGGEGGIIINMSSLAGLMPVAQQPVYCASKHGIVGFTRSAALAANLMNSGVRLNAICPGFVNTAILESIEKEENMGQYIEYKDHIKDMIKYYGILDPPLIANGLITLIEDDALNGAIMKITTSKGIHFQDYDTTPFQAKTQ
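20 nM HPGD preincubated 15 min at room temperature with compound in 50 mM Tris-HCl pH 8, 0.01% Tween 20. Started with 1 mM NAD+ and 30 uM prostaglandin E2; NADH fluorescence (360/450 nm) read 5 times over 30-s intervals, last minus first.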
Luc counter – Kinase-Glo luciferase inhibition (counter-screen); Potency, µM (highest dose often 38.3 µM), for the others: at the highest dose activity change, negative = inhibition, most hits filed as inhibitors; Q27757; Kinase-Glo luciferase, ATP luminescence, 8 min; 200,000 tested, 0.28% active; active = well fitted inhibition curve with a large enough effect; inconclusive = small, poorly fitted or top-dose-only effect; also: potency is read from the fitted curve at half-maximal effect; nearly all actives have a fitted effect of over 60% in size
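Light output from Kinase-Glo luciferase with luciferin and 10 uM ATP in 50 mM imidazole pH 7.2, KCl, MgCl2, Tween 20, BSA; compound pin-delivered, 8-min ambient incubation, then luminescence read.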
An asterisk follows results filed as active; ? = inconclusive; · = no result shown; [ ] = remark or other dose. Unless noted, calls follow the shape of the dose curve; as a rule, active = well fitted inhibition curve with a large enough effect (not every such curve was filed as active); inconclusive = small, poorly fitted or top-dose-only effect, or another doubt; inactive = no such curve, though single readings can be large or run the other way. Unless noted, % is scaled to controls: 0 for no effect and ±100 for the full control effect.

SMILES | PNC inhibitor | LMNA splice mod | ALDH1A1 inh | HPGD block | Luc counter
COc1ccc(CN(C2CCCCC2C)S(=O)(=O)c2ccc(S(=O)(=O)N(C)C)cc2)cc1OC (stereo not drawn) | ? | ? | 3.55µM* | -12.7% | 6.0%
O=C1C(=C2CCCCC2)SC(=S)N1Cc1ccco1 | 40.9 | -13.2% | 17.8µM* | ? | -1.8%
COc1cc(/C=N/OCC(=O)NC23CC4CC(CC(C4)C2)C3)ccc1OCc1ccccc1 | -24.2 | ? | 22.4µM* | · | ·
CCc1nc2c(sc3nc4c(cc32)COC(C)(C)C4)c(=O)n1CCN(CC)CC | · | ? | 10µM* | · | -0.6%
CC(C)CNc1oc(-c2ccco2)nc1C#N | -100.0* | 1.5% | ? | ? | -1.6%
COc1ccc2nc(NC(=O)C3CCCN(S(=O)(=O)c4cccc5nonc45)C3)sc2c1 (stereo not drawn) | -100.0* | -2.1% | -5.7% | -15.6% | 2.9%
Cc1cn(C)c(CC(=O)N2CCN(c3ccccc3F)CC2)c1C(=O)O | · | 9.8%[46 µM] | · | · | ·
O=C(CSc1ncn(-c2ccccc2)n1)Nc1nccs1 | -2.3 | 4.7% | 16.4% | 8.0% | -1.1%
CN(CCCNS(=O)(=O)c1cccc2cccnc12)Cc1ccccc1 | -8.2 | -5.2% | 14.1µM* | -11.5% | -0.6%
Cc1c(C(=O)Nc2ccccc2N2CCOCC2)sc2nc3n(c(=O)c12)CCC3 | -126.9* | 4.1% | 9.3% | -27.3% | -1.4%
CC(C)(CC(=O)O)CC(=O)Nc1ccc(Oc2ccc(C(C)(C)C)cc2)nc1 | · | · | 8.91µM* | · | ·
COc1cc(CN(C(=O)COc2ccc(C)c(C)c2)c2ccccn2)cc(OC)c1OC | · | -4.6%[46 µM] | · | · | ·
CC(=O)N1CC=CC1(CC(C)C)C(=O)NCCc1c[nH]c2ccccc12 (stereo not drawn) | -88.2* | -1.1% | 13.9% | -6.3% | 0.7%
COc1ccc(C(=O)c2cnc3ccccc3c2-c2ccccc2)cc1 | 72.3 | 5.1% | 1.41µM* | ? | -0.2%
CCOc1ccc(NC(=O)c2sc(-n3nc(C)c(CCC(C)C)c3C)nc2C)cc1 | · | 9.4%[46 µM] | · | · | ·
CCOC(=O)c1c(NC(=O)c2cccnc2)sc(C(C)=O)c1C | 13.8 | -6.9% | ? | 12.6µM* | 3.5%
O=C(c1cccc([N+](=O)[O-])c1)n1nc(-c2ccccc2)nc1NCc1ccccc1 | ? | -8.5% | -11.3% | · | ·
COc1cc(NC(=S)NC(=O)c2c(OC)cccc2OC)ccc1NC(=O)c1cccs1 | -27.4 | 10.8% | -8.1% | -7.6% | 2.9%
CCOC(=O)c1c(C)c(C(=O)NCc2ccccc2OC)c(C)n1C | 28.0 | 5.0% | -2.4% | -6.0% | -6.6%
O=C(c1cnccn1)N1CCC2(CC1)CN(c1ncccn1)C2 | · | · | ? | ? | -5.3%
CC(N1CCOC1=O)S(=O)(=O)c1ccccc1 (stereo not drawn) | -110.2* | -6.5% | -15.3% | -11.7% | -1.4%
CCc1nnc(NC(=O)CSc2nc3c(c(=O)n2C)SC(C)C3)s1 (stereo not drawn) | -14.9 | ? | 15.0% | -3.0% | -0.5%
COc1ccc(CC(=S)N2CCOCC2)cc1 | ? | -1.6% | 8.91µM* | ? | 3.0%
O=C1C[C@@H](O)[C@@H](O)[C@H]2[C@@H]3C(=O)N(Cc4ccccc4)C(=O)[C@@H]3CC[C@H]12 | · | · | -1.2%[13.5 µM] | · | ·
O=[N+]([O-])c1cccc(-c2cn(-c3ccccc3)c(=S)[nH]2)c1 | · | · | -10.5% | · | -1.5%
SMILES | PNC inhibitor | LMNA splice mod | ALDH1A1 inh | HPGD block | Luc counter
COc1ccc(C(=O)CSc2nnc(CNc3ccc(C)cc3C)n2Cc2ccco2)cc1 | -9.4 | ? | 7.08µM* | ? | 0.2%
CC1=C(C(=O)N2CCOCC2)C(c2ccc(C)cc2)NC(=S)N1 (stereo not drawn) | 51.3 | -9.8% | 17.8µM* | · | ·
Cc1cccc(C(=O)OCc2cc(=O)n3nc(C4CC4)sc3n2)c1 | · | 4.0%[46 µM] | · | · | ·
CC(=O)Nc1ccc(NC(=S)NC(=O)c2ccc([N+](=O)[O-])cc2)cc1 | 35.9 | 3.9% | -4.9% | -19.5% | 0.3%
CC1Cc2ccccc2N1C(=O)COC(=O)CNC(=O)c1ccc(Br)o1 (stereo not drawn) | 35.8 | -8.5% | 28.2µM* | -12.3% | 2.5%
O=C(O)C1=CC(=C(c2ccc(O)c(C(=O)O)c2)c2ccc(O)c(C(=O)O)c2)C=CC1=O | · | ? | ? | ? | 1.5%
O=C(CSC1=NCCS1)NC1CCCC1 | 46.3 | -0.4%[0.0737 µM] | 6.7% | 25.1µM* | -1.6%
Cc1cc(C(=O)CCl)c(C)n1-c1cccc([N+](=O)[O-])c1 | · | -12.0%[46 µM] | 0.316µM* | · | 2.3%
CN(C)CCCN=C(N)N | · | · | 4.8%[13.5 µM] | -4.7% | -0.5%[7.66 µM]
O=C(Cc1cccs1)N/N=C/C=C/c1ccco1 | 18.7 | 1.6% | 3.98µM* | ? | -0.6%
C[n+]1cc2c3c(ccc2c2ccc4cc5c(cc4c21)OCO5)OCO3 | · | ? | 7.4%[20.9 µM] | ? | 0.3%
Cc1cc(C)cc(NC(=O)CSc2nnc(-c3cc4occc4n3C)n2-c2ccccc2C)c1 | · | -1.2%[46 µM] | · | · | ·
CSCCC(NC(=O)c1cc(C)oc1C)C(=O)O (stereo not drawn) | 54.1 | -3.3% | -3.0% | -6.9% | 18.5%
COc1ccc(OC2C=CC(C#Cc3ccc(C(C)(C)C)cc3)OC2CO)cc1 (stereo not drawn) | · | · | -10.6%[13.5 µM] | · | ·
O=C1C2=C(Nc3ccccc3SC2c2ccco2)c2ccccc21 (stereo not drawn) | -22.0 | 9.8% | 6.31µM* | -28.1% | -1.2%
COc1ccc(-n2cc(C(=O)NCc3ccccc3Cl)c3ccccc3c2=O)cc1 | · | 8.4%[46 µM] | · | · | ·
CCN(C(=O)Cn1c(SCC(=O)Nc2ccc(OC)cc2)nc2ccccc21)c1cccc(C)c1 | · | -18.3%[46 µM] | · | · | ·
COc1ccc(OC)c(NC(=O)CSc2nnnn2-c2ccccc2F)c1 | ? | ? | ? | -7.0% | -1.7%
COc1ccc(C)cc1-n1nnnc1SCC(=O)c1ccc2c(c1)OCCO2 | 21.7 | ? | 11.2µM* | -12.7% | -3.2%
S=c1nc(C2CCCCC2)[nH][nH]1 | ? | -2.3% | ? | 14.1µM* | 3.0%
COc1cccc(C(=O)C(C#N)=C(SC)SC)c1 | · | · | 7.08µM* | · | ·
COC(=O)c1sc(Nc2ccccc2)nc1C | -5.3 | 10.1% | -3.6% | 22.4µM* | -6.2%
CCOC(=O)c1ccccc1NC(=O)N1CCC(N2CCN(Cc3ccccc3)C(=O)C2=O)CC1 | · | 20.3%[46 µM] | · | · | ·
O=C(NNC1=C(C(=O)C(F)(F)F)CCC1)c1ccccc1Cl | 4.6 | ? | 5.3% | 14.1µM* | -1.9%
COc1ccc(CCN2C(=O)CC(N3CCN(c4ccccn4)CC3)C2=O)cc1OC (stereo not drawn) | 11.6 | 2.0% | 25.1µM* | -11.7% | 4.3%
CCOC(=O)Cn1nnnc1C(C(C)C)N(Cc1cccs1)Cc1cc2cc(C)ccc2[nH]c1=O (stereo not drawn) | 32.1 | -3.6% | ? | ? | -3.3%
C=C1c2c(Cl)ccc(O)c2C(O)=C2C(=O)[C@]3(O)C(O)=C(C(N)=O)C(=O)C(N(C)C)C3C(O)C12 (stereo partly drawn) | · | · | ? | ? | -2.2%
